Source: PubChem BioAssay (National Center for Advancing Translational Sciences (NCATS))
Compounds with a hit are over-represented: about 19% of the library has one in this group of screens.
IL-1B inflam inh – blocks inflammasome-driven IL-1 beta release | THP-1 LPS/ATP IL-1B secretion, AlphaLISA, 16 h; hits give low values | activity change, % at 57.5 µM | 4.7% of 360,000 active | AID 743279; in the data active means activity change below about -50%; inconclusive means mostly about -30% to -49%
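THP-1 cells pretreated 1 hr with compounds (up to 57.5 uM final), then stimulated with LPS (250 ng/mL final) plus ATP (1.25 mM final); secreted IL-1B measured by AlphaLISA after 16 hr, decreased signal indicating inhibition.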
HT1080NT lethal – kills 2HG-producing HT-1080-NT fibrosarcoma cells; HT-1080-NT fibrosarcoma viability, CellTiter-Glo ATP luminescence, 48 h; 1.6% of 360,000 active; Potency, µM (top dose mostly 46.1 µM), hits mostly cytotoxic;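 further: NT is the 2HG producing partner of a matched IDH1 knockdown line; nearly all actives have a fitted effect of over 55% in size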
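Toxicity toward the 2HG-producing NT line was scored as %Activity, normalised to DMSO and no-cell wells, from CellTiter-Glo luminescence after 48 hours' treatment.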
TDP1 cell CPT – growth inhibition of DT40 Tdp1-/-;hTDP1 cells with camptothecin (screen for TDP1 inhibitors) | chicken DT40 Tdp1-/-;hTDP1 cells + 20 nM CPT, ATP luminescence, 48 h | Potency, µM (highest dose often 46.2 µM), most hits filed as inhibitors | 12% of 420,000 active; further: nearly all actives have a fitted effect of over 55% in size
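Chicken DT40 Tdp1-/- cells stably complemented with human TDP1 were seeded at 400 cells/well in medium containing 20 nM camptothecin, exposed to pin-transferred compounds, and grown at 37 °C for at least 48 hr. Viability was read as ATP luminescence.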
HT1080 IDH1KD tx – HT-1080 IDH1 knockdown cell toxicity (counter line); HT-1080 IDH1 knockdown viability, ATP luminescence, 48 h; Potency, µM (top dose mostly 46.1 µM), actives largely listed as cytotoxic; 2% of 360,000 active; AID 686971
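Viability of IDH1-knockdown HT-1080 fibrosarcoma cells was assessed by CellTiter-Glo after 48 h at 37 °C with titrated compound; concentration-effect curves were classified by fit quality and response size.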
TDP1 cell noCPT – qHTS for Inhibitors of human tyrosyl-DNA phosphodiesterase 1 (TDP1): qHTS in cells in absence of CPT. DT40 Tdp1-/- hTDP1 cells, no CPT, ATP luminescence, 48 h. 15% of 420,000 active. Potency, µM (top dose mostly 46.2 µM), usual class: inhibitors; further: nearly all actives have a fitted effect of over 55% in size
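No-CPT arm: Tdp1-/-;hTDP1 DT40 cells (400/well) plus compounds, incubated ≥48 hr at 37 °C. Readout CellTiter-Glo luminescence.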
Hits are given with their value; – = inactive; ? = inconclusive; · = no result given; [ ] = dose if it differs, or a comment. Unless noted, the call rests on the fitted dose curve; in most records, active means well fitted curve in the direction sought with a large enough effect; inconclusive means small, poorly fitted or top-dose-only effect, or another doubt; inactive means no such curve, though single readings can be large; an effect the other way counts as inactive or inconclusive.

SMILES | IL-1B inflam inh | HT1080NT lethal | TDP1 cell CPT | HT1080 IDH1KD tx | TDP1 cell noCPT
C/C(CS(=O)(=O)c1ccc(Cl)c(Cl)c1)=N/NC(N)=S | – | – | 18µM | – | 5.8µM
Cc1ccc(C)n1-c1nnc(N2CCC(C(=O)Nc3ccccc3Br)CC2)s1 | · | · | ? | · | 16µM
COc1ccc(CN(C)C(=O)c2ccccc2OCc2c(C)noc2C)c(OC)c1 | – | – | – | – | –
Cc1ccc(CNS(=O)(=O)c2ccc(F)c(C(=O)Nc3ccc(C)c(F)c3)c2)cc1 | · | · | – | · | –
O=C(N/N=C/C=C/c1ccccc1)c1ccc(Br)cc1 | – | – | – | – | –
COc1ccc(NS(=O)(=O)c2c(C(=O)N3CCCCCC3)c(C)n(C)c2C)cc1 | ? | – | ? | – | –
COc1ccccc1CN(C)C[C@@H]1OCc2cnnn2CCCC(=O)N([C@H](C)CO)C[C@H]1C | – | – | – | – | ?
O=C(CCC1CCCC1)NNC(=O)c1ccccc1O | – | – | ? | – | ?
Cc1ccc2nc(Nc3ccc(C)c(Cl)c3)c3nncn3c2c1 | – | – | ? | – | ?
COc1cc(C2C(=O)N(C3CCCCC3)CC(=O)N2C2CCCCC2)ccc1OC(C)C (centres undefined) | · | · | – | · | –
O=C(O)/C(=C\c1ccccc1OC(F)F)Sc1nnc(-c2ccc(F)cc2)o1 | – | – | 20.6µM | – | ?
COc1ccc(S(=O)(=O)N(C)c2ccc(C(=O)N3CCCCC3)cc2)cc1OC | – | – | 7.3µM | – | 21µM
NC(N)=N/N=C(\N=Nc1ccccc1)c1cccc2cccnc12 | – | – | 23.1µM | ? | 20.6µM
CC(Oc1cc2oc(=O)c3c(c2cc1Cl)CCCC3)C(=O)NCCN1CCOCC1 (centres undefined) | – | – | ? | – | 13µM
O=C(/C=C/c1ccccn1)c1ccc(Br)cc1O | – | – | 20.6µM | – | 18.4µM
CCc1ccc2c(CN3CCc4cc(OC)c(OC)cc4C3)cc(=O)oc2c1 | – | – | ? | – | 23.1µM
CCCOc1ccc(C(=O)NNC(=S)NC(=O)CC)cc1 | – | ? | 4.6µM | 10µM | 2.6µM
O=c1c(-c2ccccc2)coc2c(CN3CCCCC3)c(O)ccc12 | – | – | – | – | –
O=C(N/N=C/c1ccc[nH]1)c1ccccc1[N+](=O)[O-] | – | – | – | – | –
CCOc1ccc(NS(=O)(=O)c2ccc3[nH]cc(C(=O)N4CCCC4)c(=O)c3c2)cc1 | · | · | – | · | ?
COc1ccc(CCC(=O)Nc2ncc(C)s2)cc1OC | – | – | – | – | –
Cc1c(C(O)CN2CCN(Cc3ccc4c(c3)OCO4)CC2)c2ccccc2n1C (centres undefined) | – | ? | ? | 11.2µM | –
CCN1C(=O)c2ccccc2Sc2ccc(C(=O)NCCCN(CC(C)C)CC(C)C)cc21 | -65 | – | 15µM | – | 16µM
Cc1ncc2c(c1CNC(=O)c1ccccc1F)CCN(C(=O)c1csc(-c3cccs3)n1)C2 | · | · | –[9.04 µM] | · | ?
CCCCCCNC(=O)Cc1ccc(Br)cc1 | – | – | – | – | –
SMILES | IL-1B inflam inh | HT1080NT lethal | TDP1 cell CPT | HT1080 IDH1KD tx | TDP1 cell noCPT
Cc1cccc2sc(NC(=O)C3c4ccccc4Oc4ccccc43)nc12 | – | –[9.24 µM] | 12µM | ? | ?
COc1cccc2sc3cc(NCCCN4CCOCC4)ccc3c(=O)c12 | -60 | – | ? | – | ?
CN(Cc1ccccc1)C(=O)[C@@H]1CCCN1C(=O)[C@@H]1CCCN1C(=O)c1cccc2ccccc12 | – | – | ? | – | 18µM
Nc1nc(Sc2ccc([N+](=O)[O-])cc2[N+](=O)[O-])n[nH]1 | – | – | ? | – | ?
O=C(CCN1C(=O)c2ccccc2S1(=O)=O)NCc1ccccc1 | – | – | – | – | –
O=C(Nc1ccc2ccccc2c1)C(c1ccccc1)n1c(=O)c(-c2cc3ccccc3[nH]2)nc2ccccc21 (centres undefined) | – | – | ? | – | 16µM
CCCCCCCCCC[n+]1cc(Br)cc(Br)c1 | · | · | 0.79µM | · | 0.45µM
COc1ccccc1NC(=O)C(=O)Nc1ccc2c(c1)N(C(=O)C1CC1)CCC2 | – | – | – | – | ?
Cc1occc1C(=O)N(C)Cc1nc(-c2ccc(Cl)cc2)no1 | – | – | 26µM | – | 21µM
Cc1cccc(-n2nnc(C(=O)NCc3ccccc3)c2N)c1 | – | – | – | – | –
CC1CCN(S(=O)(=O)c2ccc3c(c2)oc(=O)n3CC(=O)N2CCCCC2)CC1 | · | · | – | · | –
COc1ccc2cc(C(=O)C3CCCN(C(=O)c4cccnc4)C3)ccc2c1 (centres undefined) | – | – | ? | – | ?
CC(C)(C)n1nnnc1C(c1cccs1)N(Cc1ccccc1)Cc1cccnc1 (centres undefined) | – | – | 20.6µM | – | 25.9µM
CCc1nc2ccc(C(=O)NCCCN3CCCC3=O)cn2c1N(C)C(=O)C1CCCCC1 | – | ? | ? | – | –
CCOc1ccc(S(=O)(=O)N2CCC(C(=O)OC(C)C(=O)N3CCOCC3)CC2)cc1 (centres undefined) | – | – | – | – | –
COc1ccc(Cc2nc3ccc(C(=O)N4CCN(C)C(C)C4)cc3o2)cc1OC (centres undefined) | – | – | ? | – | 18.4µM
COC(=O)C1CCN(Cc2ccc3c(c2)CN(C(=O)c2ccc4nc(C)c(C)nc4c2)CCO3)CC1 | · | · | –[9.04 µM] | · | –
CCCC(=O)Nc1ccc(NC(=O)c2ccccc2)nc1 | – | – | – | – | –
Cc1ccc(C)c(N2CCN(CCCNC(=O)c3cnn(-c4ccc(F)cc4)c3C3CCN(C(=O)OC(C)(C)C)CC3)CC2)c1 | · | · | 4.1µM | · | 3.3µM
O=[N+]([O-])c1ccccc1CSc1ccccn1 | -63 | – | – | – | –
O=C(Cn1cnc2c(oc3ccccc32)c1=O)Nc1ccccc1C(F)(F)F | · | · | – | · | –
COc1ccc(C)c2sc(=NC(=O)c3ccccc3)n(C)c12 | – | – | ? | – | 20.6µM
CC(C)Oc1ccc(CN2CCC2(C)C(=O)Nc2ccc3c(c2)OCO3)cc1 (centres undefined) | – | – | 16.4µM | – | ?
Cc1oc(-c2ccccc2F)nc1CS(=O)(=O)CC(=O)N1CCCCCC1 | – | – | – | – | ?
COc1ccc(/C=C2\N=C(C(C)(C)C)OC2=O)c(OC)c1 | – | – | 7.3µM | – | 8.2µM
CCOc1ccc2[nH]c3c(NCCCOC)ncnc3c2c1 | -54.0 | – | ? | – | ?
CCOc1cc(C2CC(=O)Nc3cc4c(cc32)OCCO4)ccc1O (centres undefined) | · | · | 18µM | · | ?
O=C1CCC(C(=O)OCC(=O)N2N=C3/C(=C\c4ccccc4)CCCC3C2c2ccccc2)N1 (centres undefined) | – | – | ? | – | 21µM
Cc1ccc(-c2c[n+](CC(=O)Nc3c(C)cccc3C)c3n2CCC3)cc1 | -63.6 | – | ? | – | ?
COc1ccccc1S(=O)(=O)c1ccccc1[N+](=O)[O-] | – | – | – | – | –
